Experimental data from the supplement of paper PMC11732987, “Enantioselective OTUD7B fragment discovery through chemoproteomics screening and high-throughput optimisation” (Communications Chemistry, 2025).

Key:
Experiment in all cases: log2 ratio of Biotin-Ahx-Ub-VS probe labelling (fragment/DMSO); higher = less target engagement (more negative = stronger competition), active = hit call of the paper (q ≤ 0.05, log2 ratio ≤ -1)
Conditions in all cases: compound concentration: 200 uM; treatment time: 3 h
[1] = target: T1, USP42 (UniProt Q9H9J4)
T1 sequence (whole entry): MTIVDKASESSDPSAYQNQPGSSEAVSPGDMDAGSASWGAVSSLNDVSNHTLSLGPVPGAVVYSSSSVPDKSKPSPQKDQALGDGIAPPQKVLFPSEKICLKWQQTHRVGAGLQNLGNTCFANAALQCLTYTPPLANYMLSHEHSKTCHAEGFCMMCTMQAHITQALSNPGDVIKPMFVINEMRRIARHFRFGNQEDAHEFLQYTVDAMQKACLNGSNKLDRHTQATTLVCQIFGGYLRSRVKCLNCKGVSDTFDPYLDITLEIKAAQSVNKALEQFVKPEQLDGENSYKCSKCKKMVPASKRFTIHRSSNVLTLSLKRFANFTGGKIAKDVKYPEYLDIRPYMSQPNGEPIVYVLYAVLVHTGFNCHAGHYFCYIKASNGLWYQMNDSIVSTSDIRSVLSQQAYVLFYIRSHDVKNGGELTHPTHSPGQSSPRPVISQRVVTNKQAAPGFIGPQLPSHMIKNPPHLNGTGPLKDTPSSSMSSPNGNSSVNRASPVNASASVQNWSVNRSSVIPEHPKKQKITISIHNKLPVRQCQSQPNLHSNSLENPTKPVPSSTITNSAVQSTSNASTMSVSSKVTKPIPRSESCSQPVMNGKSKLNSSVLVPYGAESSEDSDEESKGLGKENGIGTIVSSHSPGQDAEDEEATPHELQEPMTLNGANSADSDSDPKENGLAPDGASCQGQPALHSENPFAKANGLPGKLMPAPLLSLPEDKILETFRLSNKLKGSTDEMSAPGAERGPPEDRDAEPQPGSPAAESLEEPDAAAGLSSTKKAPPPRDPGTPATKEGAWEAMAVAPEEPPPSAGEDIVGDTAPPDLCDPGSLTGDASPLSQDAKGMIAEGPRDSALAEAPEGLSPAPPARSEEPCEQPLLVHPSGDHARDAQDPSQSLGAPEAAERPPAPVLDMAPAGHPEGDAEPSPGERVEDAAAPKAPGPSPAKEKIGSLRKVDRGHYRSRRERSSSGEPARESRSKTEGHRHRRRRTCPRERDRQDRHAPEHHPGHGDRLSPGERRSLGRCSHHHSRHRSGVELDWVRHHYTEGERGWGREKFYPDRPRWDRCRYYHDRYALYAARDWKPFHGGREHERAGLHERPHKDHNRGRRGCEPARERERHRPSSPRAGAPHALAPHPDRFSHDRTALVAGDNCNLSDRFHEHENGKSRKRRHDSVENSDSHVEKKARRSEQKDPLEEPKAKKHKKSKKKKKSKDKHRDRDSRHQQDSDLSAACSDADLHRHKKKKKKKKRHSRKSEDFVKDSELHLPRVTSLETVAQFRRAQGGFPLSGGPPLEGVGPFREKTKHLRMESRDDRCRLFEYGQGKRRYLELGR
How it was run: (§1)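 Fragment (200 µM) or vehicle was incubated for 3 h with triplicate HEK293T lysate samples of 495 µg, which were then treated with Biotin-Ahx-Ub-VS at 0.5 µM final for 1 h. Labelled DUBs were enriched on NeutrAvidin, digested with LysC and trypsin, and analysed by diaPASEF LC-MS/MS. Values are average log2 fragment/vehicle ratios from an unpaired t-test on global-median-normalised Spectronaut label-free quantities, using proteins with ≥2 unique peptides.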

[2] = target: USP46 (UniProt P62068)
How it was run: as §1

[3] = target: T2, USP47 (UniProt Q96K76)
T2 sequence (whole entry): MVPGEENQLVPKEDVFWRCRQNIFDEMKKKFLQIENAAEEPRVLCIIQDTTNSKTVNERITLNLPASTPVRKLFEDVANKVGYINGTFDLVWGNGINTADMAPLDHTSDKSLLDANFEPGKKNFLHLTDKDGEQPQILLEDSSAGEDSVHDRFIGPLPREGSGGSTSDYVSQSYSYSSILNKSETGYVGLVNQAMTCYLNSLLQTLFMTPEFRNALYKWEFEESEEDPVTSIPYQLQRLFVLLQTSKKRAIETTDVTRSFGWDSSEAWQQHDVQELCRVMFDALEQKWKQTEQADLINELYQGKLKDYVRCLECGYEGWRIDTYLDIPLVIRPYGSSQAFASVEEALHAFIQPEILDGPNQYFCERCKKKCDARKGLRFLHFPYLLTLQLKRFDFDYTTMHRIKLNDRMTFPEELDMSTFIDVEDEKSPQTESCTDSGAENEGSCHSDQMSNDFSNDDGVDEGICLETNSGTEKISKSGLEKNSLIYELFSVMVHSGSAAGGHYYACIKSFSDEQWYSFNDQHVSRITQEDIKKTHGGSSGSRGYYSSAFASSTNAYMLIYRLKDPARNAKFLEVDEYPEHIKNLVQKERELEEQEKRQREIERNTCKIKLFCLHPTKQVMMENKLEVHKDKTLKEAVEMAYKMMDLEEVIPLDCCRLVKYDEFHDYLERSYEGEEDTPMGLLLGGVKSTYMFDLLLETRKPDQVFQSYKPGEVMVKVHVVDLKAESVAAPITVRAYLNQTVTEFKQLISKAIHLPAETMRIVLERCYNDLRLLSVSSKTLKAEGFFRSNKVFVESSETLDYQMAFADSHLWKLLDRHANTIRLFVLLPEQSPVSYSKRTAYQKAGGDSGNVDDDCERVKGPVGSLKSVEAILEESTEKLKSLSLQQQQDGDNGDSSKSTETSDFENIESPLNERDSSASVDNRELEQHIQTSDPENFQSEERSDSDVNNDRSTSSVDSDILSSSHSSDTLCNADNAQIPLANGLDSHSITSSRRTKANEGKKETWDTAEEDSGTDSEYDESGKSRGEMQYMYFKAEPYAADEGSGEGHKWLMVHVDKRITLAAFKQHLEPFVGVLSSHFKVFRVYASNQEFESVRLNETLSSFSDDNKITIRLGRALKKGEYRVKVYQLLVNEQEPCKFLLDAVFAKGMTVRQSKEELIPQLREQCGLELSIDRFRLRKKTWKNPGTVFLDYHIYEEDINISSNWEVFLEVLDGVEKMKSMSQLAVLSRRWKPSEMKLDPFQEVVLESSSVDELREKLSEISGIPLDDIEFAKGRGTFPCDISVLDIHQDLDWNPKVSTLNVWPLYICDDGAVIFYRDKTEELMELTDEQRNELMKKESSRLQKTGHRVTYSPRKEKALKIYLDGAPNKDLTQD
How it was run: as §1

[4] = target: T3, USP48 (UniProt Q86UV5)
T3 sequence (whole entry): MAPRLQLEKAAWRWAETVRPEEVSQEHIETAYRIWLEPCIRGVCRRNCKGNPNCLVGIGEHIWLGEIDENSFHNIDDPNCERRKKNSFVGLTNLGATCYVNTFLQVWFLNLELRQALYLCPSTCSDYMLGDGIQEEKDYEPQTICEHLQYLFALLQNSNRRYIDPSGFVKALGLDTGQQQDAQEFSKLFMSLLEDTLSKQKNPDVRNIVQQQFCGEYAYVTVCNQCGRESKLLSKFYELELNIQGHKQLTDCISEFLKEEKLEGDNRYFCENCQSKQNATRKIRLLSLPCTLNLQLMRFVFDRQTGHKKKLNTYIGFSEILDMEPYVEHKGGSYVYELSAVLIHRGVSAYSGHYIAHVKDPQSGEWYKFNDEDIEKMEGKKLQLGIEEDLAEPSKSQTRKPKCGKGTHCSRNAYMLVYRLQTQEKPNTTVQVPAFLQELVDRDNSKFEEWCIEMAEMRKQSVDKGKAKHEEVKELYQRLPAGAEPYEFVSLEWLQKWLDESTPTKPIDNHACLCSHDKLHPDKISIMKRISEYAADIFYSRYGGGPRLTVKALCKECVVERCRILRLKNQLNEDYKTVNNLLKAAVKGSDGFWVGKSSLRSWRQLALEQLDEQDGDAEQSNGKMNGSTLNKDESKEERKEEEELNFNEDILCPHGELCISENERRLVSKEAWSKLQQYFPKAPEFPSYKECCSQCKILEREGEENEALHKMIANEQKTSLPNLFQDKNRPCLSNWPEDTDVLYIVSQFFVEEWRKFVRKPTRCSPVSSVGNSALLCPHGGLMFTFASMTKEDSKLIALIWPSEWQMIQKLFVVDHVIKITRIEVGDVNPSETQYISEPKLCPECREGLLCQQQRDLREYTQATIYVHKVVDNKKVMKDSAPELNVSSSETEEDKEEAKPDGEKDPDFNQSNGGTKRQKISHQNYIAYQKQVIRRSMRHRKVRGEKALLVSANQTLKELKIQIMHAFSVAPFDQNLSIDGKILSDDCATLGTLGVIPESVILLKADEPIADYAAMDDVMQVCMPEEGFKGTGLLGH
How it was run: as §1

[5] = target: T4, USP5 (UniProt P45974)
T4 sequence (whole entry): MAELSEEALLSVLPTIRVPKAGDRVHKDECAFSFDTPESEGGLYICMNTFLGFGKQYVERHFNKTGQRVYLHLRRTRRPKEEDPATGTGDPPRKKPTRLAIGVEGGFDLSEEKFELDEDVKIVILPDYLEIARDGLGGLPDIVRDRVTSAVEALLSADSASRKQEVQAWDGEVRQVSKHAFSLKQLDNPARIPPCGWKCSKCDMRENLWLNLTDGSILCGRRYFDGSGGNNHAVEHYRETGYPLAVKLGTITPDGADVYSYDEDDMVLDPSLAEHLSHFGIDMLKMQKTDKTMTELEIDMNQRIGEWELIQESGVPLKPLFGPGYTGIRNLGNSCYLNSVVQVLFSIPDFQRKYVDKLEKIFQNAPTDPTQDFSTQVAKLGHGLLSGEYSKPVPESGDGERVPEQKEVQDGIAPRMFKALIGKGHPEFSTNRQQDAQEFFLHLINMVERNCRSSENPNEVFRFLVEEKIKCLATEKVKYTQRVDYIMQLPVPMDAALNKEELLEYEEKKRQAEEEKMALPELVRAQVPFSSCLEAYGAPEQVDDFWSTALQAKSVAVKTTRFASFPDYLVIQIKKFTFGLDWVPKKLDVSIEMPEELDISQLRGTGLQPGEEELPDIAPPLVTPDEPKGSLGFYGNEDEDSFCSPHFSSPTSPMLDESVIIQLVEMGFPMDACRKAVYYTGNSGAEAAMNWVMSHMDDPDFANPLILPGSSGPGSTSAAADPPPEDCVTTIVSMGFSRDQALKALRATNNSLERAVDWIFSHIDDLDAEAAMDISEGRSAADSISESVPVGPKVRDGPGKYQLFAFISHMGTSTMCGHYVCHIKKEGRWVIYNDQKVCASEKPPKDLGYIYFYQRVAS
How it was run: as §1

[6] = target: USP54 (UniProt Q70EL1)
How it was run: as §1

[7] = target: USP7 (UniProt Q93009)
How it was run: as §1

[8] = target: T5, USP8 (UniProt P40818)
T5 sequence (whole entry): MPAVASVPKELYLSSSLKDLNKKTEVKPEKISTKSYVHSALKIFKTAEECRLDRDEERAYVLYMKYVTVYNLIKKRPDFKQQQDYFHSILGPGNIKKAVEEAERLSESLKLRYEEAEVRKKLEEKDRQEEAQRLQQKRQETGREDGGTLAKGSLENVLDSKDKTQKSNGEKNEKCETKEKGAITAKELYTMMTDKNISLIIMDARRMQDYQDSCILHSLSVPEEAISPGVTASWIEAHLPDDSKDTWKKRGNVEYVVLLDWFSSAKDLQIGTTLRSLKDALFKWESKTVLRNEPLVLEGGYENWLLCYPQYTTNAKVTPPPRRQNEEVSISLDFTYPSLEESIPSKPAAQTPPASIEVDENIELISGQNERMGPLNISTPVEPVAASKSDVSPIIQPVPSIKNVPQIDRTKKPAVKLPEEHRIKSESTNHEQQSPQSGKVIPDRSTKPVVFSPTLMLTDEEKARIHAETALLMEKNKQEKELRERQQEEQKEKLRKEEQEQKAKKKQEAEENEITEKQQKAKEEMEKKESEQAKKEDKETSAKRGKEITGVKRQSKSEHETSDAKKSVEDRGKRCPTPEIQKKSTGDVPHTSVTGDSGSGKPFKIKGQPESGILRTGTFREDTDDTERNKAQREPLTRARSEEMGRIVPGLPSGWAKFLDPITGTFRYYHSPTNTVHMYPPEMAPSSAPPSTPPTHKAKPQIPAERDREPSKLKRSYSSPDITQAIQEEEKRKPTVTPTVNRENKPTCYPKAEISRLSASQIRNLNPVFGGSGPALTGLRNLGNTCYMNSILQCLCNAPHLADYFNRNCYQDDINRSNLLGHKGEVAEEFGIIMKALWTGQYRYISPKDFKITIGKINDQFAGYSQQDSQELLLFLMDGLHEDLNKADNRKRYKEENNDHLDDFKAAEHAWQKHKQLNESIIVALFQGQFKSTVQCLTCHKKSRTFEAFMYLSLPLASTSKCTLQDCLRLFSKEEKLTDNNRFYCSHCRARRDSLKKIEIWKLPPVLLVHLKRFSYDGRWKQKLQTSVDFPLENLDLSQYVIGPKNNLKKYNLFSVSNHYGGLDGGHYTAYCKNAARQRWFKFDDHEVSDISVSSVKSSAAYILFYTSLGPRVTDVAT
How it was run: as §1

Measured: log2 ratio of Biotin-Ahx-Ub-VS probe labelling

Chain of USP46 (P62068 whole entry): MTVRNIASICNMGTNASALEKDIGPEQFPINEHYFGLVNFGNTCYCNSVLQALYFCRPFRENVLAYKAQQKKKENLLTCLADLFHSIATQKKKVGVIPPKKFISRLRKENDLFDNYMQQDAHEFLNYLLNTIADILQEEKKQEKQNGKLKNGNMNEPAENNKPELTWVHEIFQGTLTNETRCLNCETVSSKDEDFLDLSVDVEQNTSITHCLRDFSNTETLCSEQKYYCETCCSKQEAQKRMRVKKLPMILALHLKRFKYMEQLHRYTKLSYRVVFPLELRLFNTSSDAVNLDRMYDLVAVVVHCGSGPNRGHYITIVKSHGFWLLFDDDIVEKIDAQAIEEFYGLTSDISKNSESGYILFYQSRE
Chain of USP54 (Q70EL1 whole entry): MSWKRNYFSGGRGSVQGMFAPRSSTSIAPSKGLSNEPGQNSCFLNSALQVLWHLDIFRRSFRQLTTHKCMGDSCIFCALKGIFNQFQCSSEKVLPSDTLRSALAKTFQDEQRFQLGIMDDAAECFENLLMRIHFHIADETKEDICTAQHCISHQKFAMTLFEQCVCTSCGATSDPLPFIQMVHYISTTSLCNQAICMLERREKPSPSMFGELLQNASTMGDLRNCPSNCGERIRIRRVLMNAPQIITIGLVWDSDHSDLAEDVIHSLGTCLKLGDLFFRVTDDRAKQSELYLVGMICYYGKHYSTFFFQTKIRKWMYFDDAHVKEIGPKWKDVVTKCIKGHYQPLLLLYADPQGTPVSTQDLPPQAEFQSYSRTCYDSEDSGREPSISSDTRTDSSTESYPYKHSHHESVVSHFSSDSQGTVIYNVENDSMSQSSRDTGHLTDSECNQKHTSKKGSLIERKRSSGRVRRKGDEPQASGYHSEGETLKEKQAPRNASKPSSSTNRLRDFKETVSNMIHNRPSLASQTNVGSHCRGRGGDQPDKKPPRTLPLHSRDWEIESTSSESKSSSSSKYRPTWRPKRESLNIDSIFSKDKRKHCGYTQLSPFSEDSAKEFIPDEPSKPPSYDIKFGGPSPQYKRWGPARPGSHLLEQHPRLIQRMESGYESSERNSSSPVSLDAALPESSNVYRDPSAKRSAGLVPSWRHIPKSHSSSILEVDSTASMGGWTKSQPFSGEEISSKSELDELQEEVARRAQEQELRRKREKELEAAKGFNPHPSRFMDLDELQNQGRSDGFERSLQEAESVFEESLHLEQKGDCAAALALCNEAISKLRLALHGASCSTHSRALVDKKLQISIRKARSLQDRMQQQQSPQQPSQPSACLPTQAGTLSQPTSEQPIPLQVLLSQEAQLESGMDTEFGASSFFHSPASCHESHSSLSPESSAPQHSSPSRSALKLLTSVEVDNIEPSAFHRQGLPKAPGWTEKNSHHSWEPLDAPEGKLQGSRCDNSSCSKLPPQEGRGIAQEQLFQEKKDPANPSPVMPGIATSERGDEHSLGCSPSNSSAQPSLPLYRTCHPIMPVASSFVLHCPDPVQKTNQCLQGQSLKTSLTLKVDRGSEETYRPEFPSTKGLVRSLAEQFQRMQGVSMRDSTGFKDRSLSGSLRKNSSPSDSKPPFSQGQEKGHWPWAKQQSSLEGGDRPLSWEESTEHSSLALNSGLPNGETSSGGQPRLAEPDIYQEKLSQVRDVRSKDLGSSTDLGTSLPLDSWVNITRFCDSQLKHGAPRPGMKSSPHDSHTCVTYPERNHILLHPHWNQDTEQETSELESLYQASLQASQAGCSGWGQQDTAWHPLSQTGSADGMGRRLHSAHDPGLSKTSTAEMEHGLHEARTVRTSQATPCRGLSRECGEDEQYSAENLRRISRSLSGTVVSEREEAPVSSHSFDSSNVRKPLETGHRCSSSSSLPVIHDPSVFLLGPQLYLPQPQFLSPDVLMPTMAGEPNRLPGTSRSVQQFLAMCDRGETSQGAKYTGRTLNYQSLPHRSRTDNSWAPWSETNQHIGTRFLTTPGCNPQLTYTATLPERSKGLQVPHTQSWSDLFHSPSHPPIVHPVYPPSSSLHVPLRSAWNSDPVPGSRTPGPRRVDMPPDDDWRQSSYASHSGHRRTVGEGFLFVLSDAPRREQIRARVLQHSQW
Chain of USP7 (Q93009 whole entry, looked up): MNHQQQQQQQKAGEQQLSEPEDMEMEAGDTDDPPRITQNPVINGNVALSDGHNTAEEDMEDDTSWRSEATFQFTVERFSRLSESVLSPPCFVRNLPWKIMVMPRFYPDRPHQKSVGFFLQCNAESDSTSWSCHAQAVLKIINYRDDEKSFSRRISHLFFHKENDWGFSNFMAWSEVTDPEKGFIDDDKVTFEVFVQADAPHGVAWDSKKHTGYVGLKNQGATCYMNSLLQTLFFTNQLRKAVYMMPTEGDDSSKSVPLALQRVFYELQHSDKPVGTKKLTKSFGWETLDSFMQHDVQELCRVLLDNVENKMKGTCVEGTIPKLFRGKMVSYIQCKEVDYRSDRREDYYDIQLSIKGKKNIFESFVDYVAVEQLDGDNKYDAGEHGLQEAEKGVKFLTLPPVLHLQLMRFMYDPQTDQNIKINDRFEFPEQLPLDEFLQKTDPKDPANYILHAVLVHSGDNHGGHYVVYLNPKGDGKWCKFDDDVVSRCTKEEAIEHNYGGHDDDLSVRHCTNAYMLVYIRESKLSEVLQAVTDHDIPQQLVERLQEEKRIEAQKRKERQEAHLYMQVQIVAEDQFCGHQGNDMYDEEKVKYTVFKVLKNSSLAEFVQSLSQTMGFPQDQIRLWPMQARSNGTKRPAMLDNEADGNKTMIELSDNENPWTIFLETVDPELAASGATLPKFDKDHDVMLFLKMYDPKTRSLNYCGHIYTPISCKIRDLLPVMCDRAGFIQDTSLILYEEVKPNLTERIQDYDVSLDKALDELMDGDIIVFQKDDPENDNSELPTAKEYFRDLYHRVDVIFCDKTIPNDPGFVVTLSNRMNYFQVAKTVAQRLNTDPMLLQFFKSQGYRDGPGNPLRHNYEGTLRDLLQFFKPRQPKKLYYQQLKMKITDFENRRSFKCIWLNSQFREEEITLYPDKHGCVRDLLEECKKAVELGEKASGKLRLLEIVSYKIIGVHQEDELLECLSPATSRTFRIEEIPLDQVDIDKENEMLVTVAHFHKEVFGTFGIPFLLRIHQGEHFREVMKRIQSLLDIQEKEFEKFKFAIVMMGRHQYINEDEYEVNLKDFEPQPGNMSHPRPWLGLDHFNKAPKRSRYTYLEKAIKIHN

CC(NC(=O)CCl)c1cc2n(n1)CCCC2.Cl (stereo not drawn)
inactive: [1] 0.487 | [2] -0.0285 | [3] 0.43 | [4] -0.017 | [5] -0.437 | [6] 0.53 | [7] -0.279 | [8] 0.0604
